# Reference: ChEMBL document CHEMBL3988442, “University of Dundee, Small-Polar-MMV Screening Library” (2021)
# Out of some 48,000 compounds screened, about 13,000 (27%) showed an effect of 50% or more. The list shows a part of the results.
# System: Wolbachia pipientis
# Assay: Anti-Wolbachia Cell-Based Screen
# Type: functional
# Parameters: scale not given: in the data most compounds retested in dose-response had high values
# Conditions: 5 µM
row,SMILES,Percent Effect [%]
1,CN(C(=O)c1ccncc1)c1ccccc1S(C)(=O)=O,8.968
2,CCc1nccn1C1CCCN(C(=O)c2ccc3c(c2)nnn3C)C1 (stereo not given),93.39
3,Fc1ccc(CN2CCC3(CC2)CCN(Cc2nccs2)CC3)cc1.O=C(O)C(F)(F)F.O=C(O)C(F)(F)F,3.556
4,Cc1ccc(CN2CCC3(CC2)OC(C(=O)N(C)C)c2ccccc23)o1.O=C(O)C(F)(F)F (stereo not given),8.053
5,O=C(NCC1CCCO1)c1nc2c(s1)CCCN2Cc1ccccc1 (stereo not given),98.1
6,CN(Cc1ccco1)Cc1ccccc1CNC(=O)c1cc[nH]n1,-6.684
7,CCc1[nH]ncc1C(=O)N1CCCN(Cc2cnn(C)c2)CC1,-4.439
8,COc1cc(NC(=O)NC2CC2)ccc1N1CCOC1=O,-6.648
9,Cc1ccc(C(=O)N2CCSCC2)cc1NC(=O)NCCO,-7.623
10,CC(C)[C@H](CO)Nc1nccc(-c2c[nH]nc2-c2ccncc2)n1,88.77
11,Cc1cccc(CN2CCc3[nH]nc(C(=O)N4CCOCC4)c3C2)n1,9.618
12,CN(C)CC(=O)N1CCC2(CCc3cc(-c4cccnc4)ccc32)CC1.O=C(O)C(F)(F)F.O=C(O)C(F)(F)F,1.059
13,COCCN(Cc1sccc1C)C(=O)C1CCN(C(C)C)CC1,1.745
14,CC(C)C(C)NC(=O)c1cccn1Cc1cccnc1 (stereo not given),-0.09991
15,CCCN1CCN(Cc2nc3ccccc3[nH]2)[C@H]2CS(=O)(=O)C[C@H]21,-8.969
16,Fc1cccnc1Oc1cc(F)c(CN2CCCC2)c(F)c1,105.5
17,Cc1nn(C)c(C)c1C1CCCN1Cc1nc2ccccc2c(=O)[nH]1 (stereo not given),97.01
18,Cc1ccnn1CCC(=O)N1C[C@H]2CC[C@@H]1CN(CC(=O)N(C)C)C2,-3.709
19,CCN(Cc1ccoc1)C(=O)c1cc(C)c(C)c(S(N)(=O)=O)c1,-19.87
20,CCO[C@@H]1CC[C@H]2[C@H]1OCCN2S(=O)(=O)c1cn(C)cn1,-10.77
21,Cc1nc[nH]c1CN1CCN(C(=O)c2cccs2)[C@H]2CS(=O)(=O)C[C@H]21,-2.944
22,Cc1cnccc1CN1Cc2ccccc2O[C@]2(CC[C@H](CO)CC2)C1,131.4
23,CCn1cc(NC(=O)NCC(C)(C)N2CCc3ccccc3C2)cn1,107.6
24,Cc1noc(C2CCCN(C(=O)c3scnc3Cl)C2)n1 (stereo not given),3.125
25,Cc1nnc(NC(=O)NCCCN2CCC(C(N)=O)CC2)s1,105
26,CCc1nc2n(n1)CCCC2NC(=O)Nc1cc(OC)ccc1C (stereo not given),24.05
27,CC(C)OCc1ncn2c1CN(CCO)CCC2.O=C(O)C(F)(F)F,-4.222

row,SMILES,Percent Effect [%]
1,Cc1c(Br)cccc1CNC1(CCO)CCOCC1,-8.762
2,CCCS(=O)(=O)N1Cc2nccn2CC(CN2CCCC2)C1.O=C(O)C(F)(F)F (stereo not given),-1.434
3,COc1ccc(CN2CCC(c3nnc(-c4scnc4C)o3)CC2)cc1,115.7
4,COc1ccc(NC(=O)CN2CCCCC2C2OCCO2)cc1 (stereo not given),17.05
5,O=C(NCCNS(=O)(=O)c1cccc(Cl)c1)C1CCCO1 (stereo not given),-1.895
6,CC(C)Oc1cccc(CNC(Cc2ccsc2)c2nccs2)c1.Cl (stereo not given),94.44
7,CCC(CO)N(Cc1ccsc1)Cc1c(C)nn(C)c1Cl (stereo not given),83.51
8,O=C(NCC1=CCCCC1)C(c1cccnc1)N1CCCC1 (stereo not given),4.63
9,CC(C)(C)n1cc(C#N)cc1NC(=O)CCS(=O)(=O)C1CCCC1,-10.01
10,Cc1ccc2nc(C)c(C)c(C(=O)NCCCn3cnnc3)c2c1,-1.384
11,COc1c(CNC2CCN(c3ccccn3)CC2)c(C(C)C)nn1C,112.8
12,Cc1noc(CN2CCC(c3ccnn3CCO)CC2)n1,-5.622
13,Cc1noc(C)c1C(=O)Nc1ccc2ncn(CC(C)C)c(=O)c2c1,120.5
14,O=C(Cc1ccc(Br)s1)NCC(=O)Nc1cn[nH]c1,-7.073
15,CC(=O)N1Cc2ccccc2CC2(CCCCN2C)C1 (stereo not given),130.2
16,Cc1cc(CN(C)C(=O)C2CCS(=O)(=O)C2)no1 (stereo not given),3.983
17,Cn1cccc1C(=O)N1CCCn2nc(CCC(=O)NC3CC3)cc2C1,139.6
18,COCc1nc(NC(C)Cc2cc(C)n[nH]2)c2cnn(C)c2n1 (stereo not given),4.118
19,COCCCN(CCOC)Cc1nc2c(cnn2C)c(=O)[nH]1,93.22
20,CCC1(C(=O)O)CCCN(C(=O)c2ccc(O)c(Cl)c2)C1 (stereo not given),-6.141
21,CN(C(=O)COC1CCCCC1)C1CCN(CC2CCOC2)CC1 (stereo not given),-5.016
22,Cc1nc(C)n(CC2CCCN2CCC(=O)N2CCCCC2)n1 (stereo not given),145.3
23,O=C(c1ccsc1)N1CCc2c(CNc3ncccn3)n[nH]c2C1,-3.042
24,Fc1ccc(CN2C[C@@H]3OCCN(CCN4CCCC4)[C@@H]3C2)cc1.O=C(O)C(F)(F)F.O=C(O)C(F)(F)F.O=C(O)C(F)(F)F,-5.638
25,CC(C)NC(=O)N1CC(=O)c2sc(NC3CCCCC3)nc2C1,121.6
26,Cc1cc(C(=O)N(C)S(C)(=O)=O)ccc1F,-1.159
27,Cc1noc(C)c1CN1CC2(CCCCN2c2cncnc2)CC1=O (stereo not given),1.289

row,SMILES,Percent Effect [%]
1,Cc1nnc(CN2CCOC(c3ccc(Cl)c(Cl)c3)C2)o1 (stereo not given),7.568
2,CN1CCOC(CNCc2nc(-c3ccccc3)cs2)C1 (stereo not given),5.622
3,CN(C)c1ncc(I)c(C2CCCCN2S(C)(=O)=O)n1 (stereo not given),26.22
4,Cc1ncsc1C(=O)NC1CCN(c2ncccc2C#N)CC1,3.03
5,O=C(NCc1n[nH]c2c1CCCCC2)c1cnn2c1CCCC2,-12.98
6,Cc1nc(CN2CCN(c3ccc(SC(C)C)nn3)CC2)cs1,68.89
7,COc1ccc(-c2n[nH]c(C)c2CC(=O)NCC2CCCO2)cc1 (stereo not given),140.4
8,COCc1cc(N(C)Cc2cnccn2)nc(C(C)(C)C)n1,4.515
9,CN(C)C(=O)CO[C@H]1CN(Cc2ccsc2)[C@@H]2COC[C@H]12.O=C(O)C(F)(F)F,92.71
10,Cc1nc(-c2ccsc2)ccc1C(=O)NCCC(=O)N1CCCC1,0.2112
11,CCCNC(=O)N1CCCC2(CCC(=O)N(CCc3c[nH]cn3)C2)C1 (stereo not given),12.8
12,CC(=O)N(C)c1nc(Cn2nnnc2C(C)C)cs1,102.4
13,CCn1nc(C)c(S(=O)(=O)Nc2ccccc2C(=O)OC)c1C,-6.756
14,Cc1noc(C)c1CN1C[C@@H](C(=O)O)[C@H](c2ccccc2)C1,-10.93
15,CC(=O)N1CCc2nc3sc(C(N)=O)c(N)c3c(C(F)(F)F)c2C1,0.4865
16,CSc1nc(N)cc(N2C[C@@H]3CC[C@H](C2)N(Cc2cscn2)C3=O)n1,0.1745
17,CCCNC(=O)Nc1ccc2c(c1)N(S(=O)(=O)CC)CC2,85.58
18,CCc1ncc(C(=O)N2CCN(c3nc(C)cc(OC)n3)CC2)s1,-13.57
19,CN1CCN(C(=O)C2(S(C)(=O)=O)CCCC2)Cc2ccccc21,-5.505
20,O=C1N(Cc2ccc(F)c(F)c2)CCCC12CCN(C1CCSCC1)C2 (stereo not given),-6.504
21,COCC(=O)N[C@H](C)c1c(-c2ccc(OC)cc2)noc1C(=O)O,-10.1
22,CCN(C)C[C@@H]1CN(S(=O)(=O)c2ccc(C#N)cc2)C[C@@H]1CO,-9.397
23,Cc1nnc(CN(C)CCc2nc(-c3cccc(Cl)c3)no2)n1C,-15.48
24,CC1CCN(C(=O)CN(Cc2ccco2)C2CC2)CC1,16.65
25,Brc1ccc(CN2CCC(NCc3ncc[nH]3)CC2)cc1,0.1556
26,COCC(=O)N1CCc2c(CNS(C)(=O)=O)n[nH]c2C1,5.679
27,Cc1cccnc1CNCC1(O)CCCN(Cc2ccc(F)cc2)C1=O (stereo not given),9.379

row,SMILES,Percent Effect [%]
1,CCn1[nH]c(C)c2c(C(F)(F)C(F)(F)F)cc(=O)nc1-2,-26.97
2,Cc1ccc(OC2(C(=O)O)CCN(C(=O)c3ccc(F)cc3)CC2)cn1,-2.115
3,O=C(NC1CCC(O)CC1)c1cnc2c(cnn2C2CCCC2)c1 (stereo not given),-3.379
4,CCCNC(=O)CCNC(=O)N1CCC(=Cc2ccccc2)CC1,1.443
5,Cc1cnn(CC(C)NCc2ccc(OCc3ccncc3)cc2)c1 (stereo not given),2.463
6,O=C(Nc1ncn(CC(=O)N2CCCCCC2)n1)C1CCCO1 (stereo not given),-2.557
7,O=C(c1cn(-c2cc(N3CCOCC3)ncn2)cn1)N1CCSCC1,-13.27
8,CCCNC(=O)CN1CCN(c2nc(CC)ns2)CC1,-2.637
9,Cn1cc(CNCCC(=O)NCc2ccccc2)c(-c2cccnc2)n1,-3.655
10,CCOCCC(=O)N1C[C@H]2CC[C@@H]1CN(c1ncccn1)C2,22.34
11,CCc1cc(C(=O)N2CCCC2c2nc(O)cc(CC)n2)on1 (stereo not given),115.5
12,Cc1ccc(CNc2cnn(CC(F)F)c2)cc1C,-20.79
13,COc1cc(CN2CCN(CC3CC3)[C@@H]3CS(=O)(=O)C[C@@H]32)cc(OC)c1,-1.299
14,O=c1c2cnc(N3CCCCC3)nc2ccn1-c1ccccc1,8.71
15,CC(C)Oc1ncccc1CNC(=O)N1CCC1c1ccccc1 (stereo not given),-10.96
16,CN(Cc1ccccn1)C(=O)c1cc(CN2CCC(O)CC2)on1,-20.11
17,CN(C(=O)Nc1cccnc1)C1CCN(c2ccc(Cl)cc2)CC1,102.5
18,CN(C)S(=O)(=O)N1C[C@@H](Oc2ccccn2)[C@H]2OCCC[C@H]21.O=C(O)C(F)(F)F,-0.1257
19,CCn1ncnc1C(C)NC(=O)COc1ccc(Cl)cc1Cl (stereo not given),-23.74
20,N#Cc1ccc(N2CCCN(CC(=O)N3CCNC(=O)C3)CC2)cc1,-15.62
21,CCC(=O)N1CCCC1c1nccnc1Nc1ncccn1 (stereo not given),-3.342
22,COc1ccc(CNc2nncs2)cc1F,-12.2
23,CC(C)N1CCC(CC(=O)NCc2cc(O)ncn2)CC1,-21.37
24,CC(c1nncn1C)n1cc(-c2cc(CN3CCCC3)cs2)nn1 (stereo not given),2.3
